For 33 compounds, viability index results are on record in the supplement of paper PMC4723716.

The test system of this test is Plasmodium falciparum NF54 stage V gametocytes. In words: viability index relative to DMSO control (fraction); higher = less gametocyte killing. As to conditions: 2.5 µM, incubation time: 72 h. The essentials:
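Stage V gametocytes of P. falciparum NF54 were held in serum-free screening medium at 0.75% gametocytemia and 1.25% hematocrit, 10 µl per well of a 1,536-well plate, and exposed to compound at 2.5 µM for 72 hr at 37°C under low oxygen. A 3 µl mix of 2.5 µM MitoTracker Red CMXRos with 0.13% saponin was then added for one to two hours, after which one field per well was imaged and red particles of 20–70 µm2 were counted. The viability index equals this count divided by the plate mean from wells given solvent alone.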

Where [1] appears, read: library set: Broad Institute DOS.

Molecules are shown by their SMILES. ± gives the uncertainty stated by the source. Whole data set: some 9,900 compounds, median “viability index relative to DMSO control” near 1, cut for the lowest 2% near 0.85. This is one part of a sample in which the lowest values are shown more often than they occur.

`C[C@H](CO)N1C[C@H](C)[C@@H](CN(C)Cc2cccc(C(=O)Nc3ccccc3N)c2)OCc2ccccc2-c2c(n(C)c3ccccc23)C1=O` had a viability index under setting [1] of 0.887 ± 0.053.
For `CO[C@@H]1CC[C@H]2CCN(C)C(=O)[C@H](C)CN(C)C(=O)c3cc(C#N)ccc3OC[C@@H]1O2`, under setting [1], the viability index is 0.973 ± 0.056.
`COc1ccc2c3c([nH]c2c1)[C@@H](CO)N(C[C@]31CCN(CC1)C(=O)Cc1cccnc1)S(=O)(=O)c1ccc(C)cc1` showed a viability index under setting [1] of 0.827 ± 0.019.
With `N#Cc1ccc(-c2ccc([C@@H]3[C@@H]4CN(C(=O)Nc5ccc6c(c5)OCO6)C[C@H]3N4)cc2)cc1`, the viability index under setting [1] was determined as 0.56 ± 0.15.
For the compound `CO[C@@H]1CN(C)C(=O)c2ccc(NS(C)(=O)=O)cc2OC[C@@H](C)N(C(=O)CN(C)C)C[C@H]1C`, the viability index under setting [1] stood at 0.977 ± 0.055.
In the case of `Cc1noc(C)c1NC(=O)N(C)C[C@@H]1OCc2cnnn2CCCC(=O)N([C@H](C)CO)C[C@@H]1C`, under setting [1], the viability index amounted to 1.09 ± 0.08.
Same read-out and setting: to `CO[C@@H]1CN(C)C(=O)c2cc(NS(=O)(=O)CC(F)(F)F)ccc2OC[C@H](C)NC[C@@H]1C` belongs 1.05 ± 0.059; to `O=C(Nc1cccc(F)c1)N1CCCCN2[C@H](CO)[C@H](c3ccc(C#Cc4cccnc4)cc3)[C@@H]2C1`, 1.05 ± 0.024; to `C[C@@H]1CN([C@H](C)CO)C(=O)Cc2cc(NC(=O)Nc3ccc(F)cc3)ccc2O[C@H]1CN(C)S(C)(=O)=O`, 0.939 ± 0.16.
Under setting [1], `Cc1cccc(-c2ccc([C@@H]3[C@@H]4CN(Cc5cccc(F)c5)C[C@H]3N4)cc2)c1` gave a viability index of 0.816 ± 0.064.
Still for that read-out and setting: the value for `C[C@@H]1CN([C@H](C)CO)S(=O)(=O)c2ccc(C#Cc3cccc(F)c3)cc2O[C@@H]1CN(C)S(=O)(=O)c1cn(C)cn1` was 1.01 ± 0.055.
Still for that read-out and setting: to `OC[C@@H]1[C@@H](c2ccc(-c3cccnc3)cc2)[C@@H]2CN(Cc3ccccn3)CCCCN12` belongs 0.737 ± 0.12; to `CO[C@@H]1CN(C)C(=O)c2ccc(NC(=O)C3CC3)cc2OC[C@@H](C)N(C(C)=O)C[C@@H]1C`, 1.02 ± 0.042; to `COc1ccc2c3c([nH]c2c1)[C@H](CO)N(C[C@]31CCN(Cc2ccncc2)CC1)C(=O)CC1CC1`, 0.934 ± 0.098.
Same read-out and setting: to `COc1cccc(C#Cc2ccc([C@@H]3[C@@H](C#N)N(C(=O)c4ccccn4)[C@H]3CO)cc2)c1` belongs 1.04 ± 0.029.
`C[C@H]1CN([C@@H](C)CO)C(=O)c2c(c3ccccc3n2C)-c2ccccc2CO[C@@H]1CN(C)C(=O)Nc1ccccc1C(F)(F)F`: the viability index under setting [1] amounted to 1.009 ± 0.0034.
Still for that read-out and setting: to `O=C(Nc1ccc(F)cc1)N1CC(=O)N2[C@H](CO)[C@H](c3ccc(-c4cccc(F)c4)cc3)[C@H]2C1` belongs 1.05 ± 0.019.
Under setting [1], `O=C(C[C@@H]1CC[C@@H]2[C@H](COC[C@@H](O)CN2C(=O)Nc2cccc(F)c2)O1)NCCCN1CCOCC1` registered a viability index of 1.12 ± 0.081.
Same read-out and setting: the value for `Cc1cccc(S(=O)(=O)N2CC[C@@H]3[C@@H](CO)Nc4ccc(-c5ccccc5F)cc4[C@@H]32)c1` was 1.18 ± 0.029; that for `COc1cccc(C#Cc2ccc([C@H]3[C@H]4CN(C(=O)Cc5cccnc5)CC(=O)N4[C@H]3CO)cc2)c1` was 1.057 ± 0.0037; that for `C[C@@H](NC(=O)[C@@H]1[C@@H](CO)[C@@H]2Cn3c(ccc(-c4ccccc4)c3=O)[C@@H]2N1C)c1ccccc1` was 1.05 ± 0.015.
Same read-out and setting: the value for `CNC[C@@H]1OCCCC[C@@H](C)Oc2ccc(NC(=O)Nc3ccc(OC)cc3)cc2C(=O)N([C@H](C)CO)C[C@H]1C` was 1.05 ± 0.011; that for `CN(C)C(=O)c1cccc(-c2ccc3c(c2)[C@H]2[C@H](CCN2C(=O)Cc2ccccc2)[C@@H](CO)N3)c1` was 0.899 ± 0.042; that for `COc1cccc(S(=O)(=O)N(C)C[C@H]2OCc3ccccc3-c3c(n(C)c4ccccc34)C(=O)N([C@@H](C)CO)C[C@H]2C)c1` was 0.833 ± 0.059.
The same measure, in the same setting: to `COc1ccc(NC(=O)N2C[C@@]3(C2)CN([C@@H](CO)c2[nH]c4cc(OC)ccc4c32)C(C)=O)cc1` belongs 1.01 ± 0.1; to `N#Cc1cccc(-c2ccc3c(c2)[C@@H]2[C@@H](CCN2S(=O)(=O)c2ccc(F)cc2)[C@H](CO)N3)c1`, 0.844 ± 0.062; to `C[C@H]1CN([C@@H](C)CO)C(=O)c2cc(/C=C/c3ccccc3)cnc2O[C@@H]1CN(C)S(=O)(=O)c1ccccc1F`, 1.03 ± 0.082.
Compound `C[C@@H]1CCCCO[C@@H](CN(C)C(=O)C2CCCCC2)[C@@H](C)CN([C@@H](C)CO)C(=O)c2cc(NS(=O)(=O)c3ccccc3)ccc2O1` gave a viability index under setting [1] of 1.08 ± 0.023.
The same measure, in the same setting: to `O=C(Nc1cccc(F)c1)N1CCCCN2[C@H](C1)[C@@H](c1ccc(C#Cc3cccnc3)cc1)[C@@H]2CO` belongs 0.81 ± 0.05; to `C[C@@H]1CN([C@@H](C)CO)C(=O)c2cccc(NC(=O)c3ccc(-c4nccs4)cc3)c2O[C@H]1CN(C)C(=O)Nc1ccc(C(F)(F)F)cc1`, 1.011 ± 0.0069.
The compound `Cc1ccccc1-c1ccc2c(c1)O[C@@H](CN(C)C(=O)Nc1ccc(C(F)(F)F)cc1)[C@H](C)CN([C@@H](C)CO)S2(=O)=O` registered a viability index under setting [1] of 1.09 ± 0.078.
For `COc1ccccc1C#Cc1ccc([C@H]2[C@@H](C#N)N(C(=O)C3CCCCC3)[C@H]2CO)cc1`, the viability index (library set: Broad Institute Blood Stage) amounted to 0.345 ± 0.087.
Take `N#Cc1cccc(-c2ccc([C@@H]3[C@@H]4CN(C(=O)c5ccc6c(c5)OCO6)C[C@H]3N4)cc2)c1`: under setting [1], the viability index was found to be 0.896 ± 0.077.
